RORg inh: inhibitors of mouse ROR gamma transcriptional activity. AID 2551. P51450. actives 5.4% (n = 310,000). Potency, µM (titrated, usually from 53.6 µM), for inactives: at the highest dose activity change, negative = inhibition, hits mostly inhibitors. Drosophila S2 Gal4-RORgamma UAS-luciferase reporter, 20 h; note: nearly all actives have a fitted effect of over 60% in size
Target sequence (P51450 whole entry, looked up, the tested form may be a part): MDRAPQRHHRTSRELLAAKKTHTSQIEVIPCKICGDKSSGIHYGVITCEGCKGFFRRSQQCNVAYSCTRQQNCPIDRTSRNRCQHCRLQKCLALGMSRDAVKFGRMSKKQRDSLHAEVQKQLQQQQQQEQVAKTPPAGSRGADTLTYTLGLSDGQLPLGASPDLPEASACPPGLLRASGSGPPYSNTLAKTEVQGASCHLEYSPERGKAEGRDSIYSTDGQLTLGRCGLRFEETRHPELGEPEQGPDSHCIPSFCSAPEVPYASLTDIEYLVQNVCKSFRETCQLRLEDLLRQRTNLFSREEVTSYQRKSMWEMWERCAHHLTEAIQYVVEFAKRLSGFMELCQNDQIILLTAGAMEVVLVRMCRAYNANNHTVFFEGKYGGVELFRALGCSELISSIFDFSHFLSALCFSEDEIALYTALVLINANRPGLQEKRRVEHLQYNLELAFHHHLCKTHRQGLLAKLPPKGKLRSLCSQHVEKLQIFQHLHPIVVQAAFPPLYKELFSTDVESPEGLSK
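Using a luciferase readout, inhibitors were identified by reduced reporter activity in Drosophila cells coexpressing a copper-inducible Gal4–ROR gamma fusion and UAS-driven Photinus luciferase, incubated 20 hr after 700 uM copper sulfate.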
Tau ThT inhib: blocks human tau fibril formation measured by thioflavin T. P10636. recombinant tau K18 P301L, heparin-induced fibrillization, ThT fluorescence. Potency, µM (titrated, usually from 57.4 µM), inactives show at the top dose activity, negative = inhibition, most hits filed as inhibitors. actives 2.1% (n = 270,000). AID 1460; note: nearly all actives have a fitted effect of over 55% in size
Target sequence (P10636 561-689 P618L limits assumed): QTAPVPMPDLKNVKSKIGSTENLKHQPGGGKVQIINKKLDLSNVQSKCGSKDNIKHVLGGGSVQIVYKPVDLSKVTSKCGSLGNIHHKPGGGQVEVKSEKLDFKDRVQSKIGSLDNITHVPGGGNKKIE
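ThT emission at 510 nm, taken 1 hr after adding 30 uM dye, quantifies aggregates formed when 20 uM heparin acts on human tau K18 P301L for 6 hr at 37 C.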
Tau FP inhib: inhibitors of human tau fibril formation. P10636. K18 P301L tau heparin fibrillization, Alexa594 FP, 6 h. Potency, µM (doses to about 57.7 µM), for inactives: top-dose activity, negative = inhibition, most hits filed as inhibitors. actives 0.39% (n = 280,000). AID 1468; note: nearly all actives have a fitted effect of over 55% in size
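Human K18 P301L fragment (15 uM unlabeled plus 0.24 uM Alexa 594-labeled) in 100 mM sodium acetate pH 7 with compound, aggregation induced by 20 uM heparin for 6 hr at 37 C. ThT (30 uM) added for 1 hr, then Alexa 594 FP read.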
VP16 counter: counter-screen for ROR gamma inhibitors: Gal4-VP16 reporter | Drosophila S2 Gal4-VP16 UAS-luciferase, luminescence, 20 h | Potency, µM (titrated, usually from 53.6 µM), for the others: at the top dose activity, negative = inhibition, usual class: inhibitors | actives 3.5% (n = 310,000) | AID 2546;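 note: Gal4-VP16 expression switched on by copper sulfate through the metallothionein promoter; nearly all actives have a fitted effect of over 50% in size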
Tau fluor cs: counter-screen for tau fibril formation inhibitors; tau K18 P301L Alexa594 fluorescence, heparin fibrillization; Potency, µM (doses to about 57.7 µM), inactives show at the highest dose activity change, negative = decrease; AID 1463; actives 0.93% (n = 280,000); note: nearly all actives have a fitted effect of over 55% in size
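Human tau K18 P301L (15 uM unlabeled, 0.24 uM Alexa 594-labeled) in 100 mM sodium acetate pH 7 with 20 uM heparin, 6 hr at 37 C. ThT 30 uM added, 1 hr ambient; Alexa 594 FP and total fluorescence read at 555/632 nm.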
The depositor's hits bear a star; u = inconclusive; x = no result shown; [ ] = another dose, or the depositor's remark. Rows were chosen to be rich in hits. Some 7.3% of all compounds tested hit in one or more screens of this group. Calls come from the whole dose curve; as a rule, active = well fitted curve in the direction sought with a large enough effect; inconclusive = small, poorly fitted or top-dose-only effect, or another doubt; inactive = no such curve, though single readings can be large; an effect the other way counts as inactive or inconclusive. % is set by controls: 0 for no effect and ±100 for the full control effect; potency is the fitted concentration of half-maximal effect.

SMILES	RORg inh	Tau ThT inhib	Tau FP inhib	VP16 counter	Tau fluor cs
O=C(COc1ccccc1F)Nc1c2c(nn1-c1ccccc1)CS(=O)(=O)C2	22%	x	x	6%	x
COc1cccc(NC(=S)Nc2ccc(F)cc2)c1	16µM*	x	x	u	x
CCc1nn2c(-c3ccccc3OC)ccnc2c1-c1ccccc1	x	u	-8%	x	-30%
Cc1ccccc1Oc1cc(NC(=O)CCCn2nc(C)c([N+](=O)[O-])c2C)cc([N+](=O)[O-])c1	41%[10 µM]	2%	15%	-93%	u
Cc1ccc(N2CC(O)(c3cccs3)[N+]3=C2CCCC3)cc1 (configuration not stated)	9%	8%	4%	1%	7%
Cc1ccc(CN2C(=O)c3ccccc3Sc3ccc(C(=O)NC4CCCCC4)cc32)cc1	x	1%	-3%	x	0%
O=C(N/N=C/c1ccsc1)c1cc(-c2cccs2)nc2ccccc12	4µM*	7%	u	4.5µM*	-24%
Cc1cc(N=NC(=O)c2ccccc2O)c2ccccc2c1O	0%	14µM*	u	-6%	u
Fc1ccc(-[n+]2nc(Nc3ccccc3)sc2-c2c(Cl)cccc2Cl)cc1	-37%	x	x	0%	x
CCCN(CCC)CCCNC(=S)Nc1ccc2nc(N3CCCC3)cc(C)c2c1	10%	-11%	-1%	-2%	-16%
CCOC(=O)Cn1c(=N)n(CCOc2cccc(C)c2)c2ccccc21	1%	-11%	u	-1%	0%
CCOc1ccc(NC(=O)C2CCCN2S(=O)(=O)c2ccc(OCC)cc2)cc1 (configuration not stated)	37%	x	x	-16%	x
CC1CCC2(CC1)C(Nc1cccc(Cl)c1)=NC(=S)N2CC#N (configuration not stated)	3.5µM*	2%	4%	3.2µM*	0%
CCSCc1nc2ccccn2c1Br	-8%	-7%	5%	5%	-9%
NC(=S)NNc1ccc(Cl)c(Cl)c1	6.3µM*	x	u	10µM*	-25%
Cc1ccc2ncccc2c1NS(=O)(=O)c1ccccc1	u	-11%	1%	-3%	-9%
Cc1cc(C)c(NC(=S)NC(NC(=O)c2ccccc2)C(Cl)(Cl)Cl)c(C)c1 (configuration not stated)	20µM*	3%	u	u	-9%
c1ccc(-c2nc3c(ccc4ccccc43)[nH]2)nc1	0.35µM*	u	4%	1µM*	-26%
Cc1cc(C(=O)COC(=O)c2ccc[nH]c2=O)c(C)n1C	u	-13%	0%	u	-15%
COc1ccc(OC)c(S(=O)(=O)N/N=C\c2ccc3c(c2)OCO3)c1	31%	x	x	1%	x
Cc1ccccc1C(=O)Nc1nnc(S(=O)(=O)N2CCCCCC2)s1	u	14µM*	-6%	-2%	-29%
COc1ccc(N2CCc3c(C)nc4c(OC)cccc4c32)cc1	20µM*	-7%	-9%	-7%	-4%
CCC(C)NC(=O)Cn1c(=O)n(-c2ccc(OC)c(OC)c2)c(=O)c2ccccc21 (configuration not stated)	x	5%	1%	x	2%
CC(c1ccccn1)N(Cc1ccco1)C(=S)Nc1cccc(F)c1 (configuration not stated)	13µM*	-6%	-2%	u	-14%
Cc1ccc(N2C(=O)C3C4C=CC(CNC(=S)N5CCN(c6ccccc6)CC5)(O4)C3C2=O)cc1 (configuration not stated)	10µM*	-5%	13%	u	15%
SMILES	RORg inh	Tau ThT inhib	Tau FP inhib	VP16 counter	Tau fluor cs
Cc1ccc2nc(CCCc3nc4ccc(C)cc4[nH]3)[nH]c2c1	-18%	x	x	0%	x
S=C(NCCOCCOCCNC(=S)Nc1ccccc1)Nc1ccccc1	5µM*	6%	-7%	u	-15%
CCCCCCn1cnc2c(oc3nc4c(cc32)CCCC4)c1=O	u	u	9%	5%	-8%
COCCNC(=O)CSc1nc2ccc(N3CCOCC3)cc2c(=O)n1Cc1ccc(OC)cc1	10µM*	u	-11%	14µM*	u
CC1CCN(S(=O)(=O)c2ccc(NC(=S)NC(=O)c3ccc(Cl)cc3)cc2)CC1	2µM*	7%	u	4µM*	2%
CCOC(=O)c1noc2ncn(CC(=O)Nc3cccc(C(F)(F)F)c3)c(=O)c12	x	8%	-11%	x	-8%
Cc1ccc(-n2c(C)cc(C(=O)CSc3nnnn3C)c2C)cc1	u	-16%	5%	13µM*	-19%
COc1cccc(-c2csc(N3CCN(C(=S)Nc4ccccc4Cl)CC3)n2)c1	11µM*	u	5%	u	u
COc1ccc(/C=N/NC(=O)c2nnn(-c3nonc3N)c2-c2cccc(OC)c2)cc1	-6%	x	x	-5%	x
COc1ccc(/C=N/NC(=O)c2ccncc2)cc1OC	-23%	x	x	-13%	x
CC(C)(C)c1ccc(S(=O)(=O)N2CCCCC2C(=O)NCc2ccccn2)cc1 (configuration not stated)	u	-17%	4%	2.5µM*	-5%
O=C(Nc1nnc(-c2cccnc2)o1)c1ccccc1Cl	8.9µM*	9%	-1%	u	3%
COc1ccc(OCCn2cc(/C=N/NC(=O)c3ccncc3)c3ccccc32)cc1	5µM*	u	15%	8.9µM*	13µM*[quencher]
CCOC(=O)c1c(NC(=O)/C=C/c2ccc(OC)c(OC)c2)sc(C(C)=O)c1C	x	-2%	-2%	x	2%
CC(NC(=O)NC(N)=O)(C(F)(F)F)C(F)(F)F	1%	-1%	-5%	-7%	1%
C1OCOCO1	10%	x	x	3%	x
O=C(O)c1cccc(Cn2c(Cl)c(/C=N/Nc3ccccc3)sc2=O)c1	-3%	18µM*	u	-8%	u
CCOC(=O)CC1CCCCN1Cc1nc(-c2ccc(F)c(OC)c2)oc1C (configuration not stated)	3.5µM*	-21%	-4%	-13%	-13%
COc1ccccc1COc1ccc2c(C)c(CCC(=O)O)c(=O)oc2c1C	7.9µM*	x	x	u	x
Cc1ccc(OCC(=O)Nc2cccc(OCc3cc(=O)n4cccc(C)c4n3)c2)cc1C	x	-18%	4%	x	-16%
Cc1cc(C)n(-c2ccc3cccc(NS(C)(=O)=O)c3n2)n1	4.5µM*	3%	-2%	u	-6%
Cc1ccc(C(=O)NNC(=O)c2cccc(Br)c2)cc1	15%	x	x	0%	x
N#CCCN(C(=O)Nc1ccccc1)c1ccccc1	-1%	-7%	-2%	-2%	3%
O=C(/C=C/c1ccco1)NC(=S)Nc1ccccc1	7.1µM*	x	x	3.2µM*	x
COc1cccc(-n2sc3c(c2=S)-c2cc(OC)ccc2NC3(C)C)c1	u	-19%	12%	-8%	13µM*[quencher]
S=C(NCc1ccccc1)Nc1cccc(Cl)c1	5.6µM*	-3%	0%	13µM*	-20%

From PubChem BioAssay
